In the library only some 7.3% were active in any assay of this set; here they are far more common.
NPC1 prom act = NPC1 promoter activation. Huh7 NPC1 promoter luciferase reporter, 24 h. 2.4% of 320,000 active. Potency, µM (top dose mostly 9.22 µM), without a hit: at the top dose activation, hits mostly activators; note: % of control where 0% means no effect; nearly all actives have a fitted effect of over 60% in size
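Stable NPC1-promoter luciferase Huh7 line; cpd (DMSO) 24 h, 37 °C, 5% CO2; Amplite luciferase reagent 10 min RT; luminescence readout. qHTS format.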
uPA generation = inhibitors of cell surface uPA generation. AID 540303. cell surface uPA generation assay, qHTS. 0.31% of 330,000 active. Potency, µM (series often up to 38.3 µM), for inactives: at the top dose activity change, negative = inhibition, actives largely listed as inhibitors; active = well fitted inhibition curve with a large enough effect; inconclusive = small, poorly fitted or top-dose-only effect; inactive = no such curve, though single readings can be large or run the other way; tested in mouse RAW 264.7 cells; note: % is set by controls: 0 for no effect and ±100 for the full control effect; nearly all actives have a fitted effect of over 55% in size
FLuc modulator = firefly luciferase modulation, counter-screen for miR-21 project; P08659; purified FLuc, Km substrates, luminescence inhibition; Potency, µM (doses to about 57.5 µM), without a hit: at the top dose activity change, negative = inhibition, most hits filed as inhibitors; 6.9% of 360,000 active; AID 588342;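 note: plate controls were vehicle for no effect and reference inhibitor for full effect; nearly all actives have a fitted effect of over 55% in size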
Target sequence (P08659 whole entry, looked up): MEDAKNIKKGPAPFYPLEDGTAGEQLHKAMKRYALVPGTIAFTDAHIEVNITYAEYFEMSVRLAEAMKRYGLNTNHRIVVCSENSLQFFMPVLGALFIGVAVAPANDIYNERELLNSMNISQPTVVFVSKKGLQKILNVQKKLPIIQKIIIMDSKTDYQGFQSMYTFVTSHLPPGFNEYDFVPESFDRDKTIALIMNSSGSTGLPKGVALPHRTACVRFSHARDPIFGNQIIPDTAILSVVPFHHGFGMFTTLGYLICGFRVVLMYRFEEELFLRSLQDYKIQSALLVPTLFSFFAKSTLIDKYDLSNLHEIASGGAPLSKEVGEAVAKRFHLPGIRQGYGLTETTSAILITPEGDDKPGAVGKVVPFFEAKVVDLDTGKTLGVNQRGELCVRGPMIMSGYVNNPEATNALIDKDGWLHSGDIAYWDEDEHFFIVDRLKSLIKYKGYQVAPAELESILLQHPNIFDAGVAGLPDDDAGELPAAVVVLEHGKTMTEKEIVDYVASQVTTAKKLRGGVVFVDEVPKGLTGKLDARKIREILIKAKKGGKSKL
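Biochemical qHTS of compounds, final roughly 60 µM downward over six points, against 10 nM purified firefly luciferase using Km concentrations of substrates (10 uM D-luciferin, 10 uM ATP) in Tris acetate pH 7.5 buffer; luminescence output.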
ELG1 genotox = induces genotoxicity in HEK293T cells with luciferase-tagged ELG1 | 1.3% of 330,000 active | HEK293T ELG1-luciferase reporter, luminescence, 16 h | Potency, µM (series often up to 46 µM), for the others: top-dose activity change, positive = activation, usual class: activators | AID 504466; note: % of control where 0% means no effect; nearly all actives have a fitted effect of over 60% in size
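Quantitative HTS format in 1536-well plates. HEK293T ELG1-luciferase reporter cells receive test compound and are incubated 16 hr at 37 °C, 5% CO2; ONE-Glo added, 30 min room temperature, then luminescence read.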
SMN2 splice enh = SMN2 splice variant enhancement; HEK293 SMN2-luciferase splicing reporter, luminescence, 30-36 h; Potency, µM (series often up to 46.1 µM), for inactives: top-dose activity change, positive = activation, actives largely listed as activators; 2.8% of 210,000 active; note: % of control where 0% means no effect; nearly all actives have a fitted effect of over 55% in size
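HEK293 cells carry an SMN2 minigene-luciferase reporter in which exon 7 inclusion puts luciferase in frame. Cells were seeded at 2000 cells/well, attached for 10-12 hours, then exposed to compounds for 30-36 hours at 37C before ONE-Glo luminescence.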
Rab9 promoter act = Rab9 promoter activation; 2.8% of 320,000 active; AID 485297; Potency, µM (highest dose often 9.22 µM), without a hit: at the highest dose activation, negative = inhibition, actives largely listed as activators; Huh7 Rab9 promoter-luciferase reporter, luminescence, 24 h; note: % of control where 0% means no effect; nearly all actives have a fitted effect of over 60% in size
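Luciferase signal after 10 min detection reagent at ambient indicates Rab9 promoter upregulation; stably transfected Huh7 cells were treated 24 h with compound in DMSO at 37 °C, 5% CO2.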
Numbers without * were called inactive. Unless noted, calls come from the whole dose curve; as a rule, active = well fitted curve in the direction sought with a large enough effect; inconclusive = small, poorly fitted or top-dose-only effect, or another doubt; inactive = no such curve, though single readings can be large; an effect the other way counts as inactive or inconclusive. Potency is the fitted concentration of half-maximal effect.

How did COc1cccc2sc(Nc3nnc(-c4ccc(F)cc4)o3)nc12 do in these assays?
NPC1 prom act: -3%; uPA generation: 5.6µM*; FLuc modulator: 24µM*; ELG1 genotox: inconclusive; SMN2 splice enh: 6%; Rab9 promoter act: -9%

What do the screens show for `Cc1ccccc1C(=O)O/N=C(\N)Cc1cccs1`?
NPC1 prom act: inconclusive; uPA generation: -16%; FLuc modulator: 12µM*; ELG1 genotox: inconclusive; Rab9 promoter act: inconclusive

How did COc1ccccc1-n1cc(C(=O)NCC(=O)N2CCN(c3ccccc3)CC2)c2ccccc2c1=O do in these assays?
NPC1 prom act: 28%; FLuc modulator: 0.76µM*; ELG1 genotox: 15%; SMN2 splice enh: inconclusive; Rab9 promoter act: inconclusive

Results for Cc1ccnc(N2C(=O)c3ccccc3C2Nc2cccc(C)c2C)c1 (stereo not drawn) ?
NPC1 prom act: -3%; uPA generation: 3%; FLuc modulator: 3%; ELG1 genotox: 1%; SMN2 splice enh: 9%; Rab9 promoter act: -4%

Results for CC(=O)Nc1ccc(C=NNc2nnc(NN=Cc3ccc(NC(C)=O)cc3)c3ccccc23)cc1 ?
uPA generation: -8%

Results for Cc1cccc(C)c1NC(=O)N1CCC(C(N)=O)(N2CCCCC2)CC1 ?
FLuc modulator: 0%; SMN2 splice enh: 0%

What do the screens show for `O=C(O)c1ccccc1SCc1cn2ccccc2n1`?
NPC1 prom act: 0%; uPA generation: -1%; FLuc modulator: inconclusive; ELG1 genotox: 4%; SMN2 splice enh: 14%; Rab9 promoter act: 9%

What do the screens show for `Cc1nc(N)sc1C(=O)N/N=C/c1c[nH]c2ccccc12`?
NPC1 prom act: 25%; uPA generation: 1%; FLuc modulator: 19µM*; ELG1 genotox: 8.2µM*; SMN2 splice enh: 15%; Rab9 promoter act: 0%

How did Cc1nnc(NC(=O)c2ccncc2)s1 do in these assays?
NPC1 prom act: -1%; uPA generation: 3%; FLuc modulator: -12%; ELG1 genotox: -1%; SMN2 splice enh: -13%; Rab9 promoter act: 8%

How did Cc1cc(C(=O)Nc2c(C)nc3ccccn3c2=O)ccc1[N+](=O)[O-] do in these assays?
FLuc modulator: -4%

Results for COCCn1c(=O)c(-c2cc(F)cc(F)c2)nc2cnc(OC)nc21 ?
SMN2 splice enh: -19%

How did O=C(O)c1cc(-c2ccc3cc4c(cc3c2)OCO4)nc2ccccc12 do in these assays?
SMN2 splice enh: 3.5µM*

Results for CC(C)(C)C1CCC(=NOC(=O)c2ccc(F)cc2)CC1 (stereo not drawn) ?
NPC1 prom act: -7%; uPA generation: 7%; FLuc modulator: 19µM*; ELG1 genotox: 0%; SMN2 splice enh: 1%; Rab9 promoter act: 3%

What do the screens show for `CCn1c(/C=N/Nc2ccc(C(=O)O)cc2)nc2ccccc21`?
NPC1 prom act: 15%; uPA generation: -9%; FLuc modulator: 11µM*; ELG1 genotox: 1%; SMN2 splice enh: 3%; Rab9 promoter act: -1%

Results for COc1ccc(OCc2nnc(SCC(=O)c3c(N)n(C)c(=O)n(C)c3=O)n2-c2ccccc2F)cc1 ?
NPC1 prom act: -1%; FLuc modulator: 1%; ELG1 genotox: -5%; SMN2 splice enh: -47%; Rab9 promoter act: -6%

What do the screens show for `Cc1ccc(C(=O)Nc2ccc(C(F)(F)F)n(C)c2=O)cc1`?
NPC1 prom act: 18%; FLuc modulator: 4.3µM*; ELG1 genotox: inconclusive; SMN2 splice enh: 22µM*; Rab9 promoter act: 3.2µM*

How did CCOc1ccccc1NC(=O)c1cc2c(Cl)nc3ccccc3c2s1 do in these assays?
FLuc modulator: 0%; SMN2 splice enh: -1%

Results for COc1cccc(NC(=O)Cn2c(=O)c3cccn3c3ccc(F)cc32)c1 ?
FLuc modulator: 2%

How did Cc1cc(C(=O)CSc2nc3ccccc3[nH]2)c(C)n1Cc1ccco1 do in these assays?
NPC1 prom act: 0.71µM*; uPA generation: inconclusive; FLuc modulator: 0.76µM*; ELG1 genotox: inconclusive; SMN2 splice enh: inconclusive; Rab9 promoter act: 0.5µM*

Screening results as filed in PubChem BioAssay.
